# From PubChem BioAssay
# This is a sample that favours compounds with a hit; in the whole collection about 2.7% have one here.
# DNA FID counter: displaces DNA intercalator in HCV helicase counter-screen; AID 1845; DNA fluorescent intercalator displacement, fluorescence; 0.17% of 290,000 active; inhibition, % at 7.9 µM; in the data active means inhibition above about 37%;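 further: 0% = vehicle and 100% = reference compound; higher means more ethidium bromide displaced from hairpin DNA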
# PP1 inh: counter-screen for PP5 inhibitors: inhibitors of human PP1-alpha | P62136 | purified PP1alpha, OMFP fluorescence | inhibition, % at 6.7 µM | 0.9% of 320,000 active | AID 2235;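 active means inhibition above the mean inhibition of all tested compounds plus 3 SD, computed separately for each screening campaign, cut at about 15% in these data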
# PREPL inhibitor: human PREPL enzyme inhibition; Q4J6C6; 0.68% of 320,000 active; inhibition, % at 5.96 µM; recombinant PREPL, fluorescence polarization activity-based probe; AID 2751; in the data active means inhibition above about 43%;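 further: 0% = enzyme with DMSO and 100% = wells lacking enzyme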
# PP5 primary: inhibitors of human protein phosphatase 5 (PP5); P53041; purified PP5c, OMFP substrate fluorescence; inhibition, % at 6.7 µM; 0.18% of 320,000 active; AID 1987;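 active means inhibition above the campaign's mean inhibition across all tested compounds plus 3 SD, cut at about 9.5% in these data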;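 further: 0% = DMSO only and 100% = 100 µM cantharidin control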
# Target sequence (P53041 whole entry, looked up): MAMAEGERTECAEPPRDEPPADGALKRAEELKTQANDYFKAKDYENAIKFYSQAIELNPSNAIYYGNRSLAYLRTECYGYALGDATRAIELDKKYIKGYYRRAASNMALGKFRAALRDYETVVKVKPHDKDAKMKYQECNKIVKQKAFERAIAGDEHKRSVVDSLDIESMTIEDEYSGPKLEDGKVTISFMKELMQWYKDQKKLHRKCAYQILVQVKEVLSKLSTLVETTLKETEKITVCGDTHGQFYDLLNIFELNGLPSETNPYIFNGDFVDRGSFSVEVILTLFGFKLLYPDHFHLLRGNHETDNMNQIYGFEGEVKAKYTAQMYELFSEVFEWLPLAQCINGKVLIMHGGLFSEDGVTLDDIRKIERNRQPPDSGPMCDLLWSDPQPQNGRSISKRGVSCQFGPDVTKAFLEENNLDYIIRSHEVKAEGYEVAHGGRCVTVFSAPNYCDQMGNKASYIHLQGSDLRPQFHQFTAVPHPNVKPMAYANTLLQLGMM
# ANO1 activ: activates or potentiates the mouse TMEM16A chloride channel; Q8BHY3; HEK293 TMEM16A/YFP-H148Q/I152L, iodide quench fluorescence; hits give low values; B-score at 10 µM; 0.3% of 340,000 active; AID 623877;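 active means fluorescence-ratio B-score plate-corrected deviation score at least 3 library SD below zero, with starting fluorescence score within 5 deviations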;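 further: channel opened by trigger with iodide after compound preincubation; score built on the fluorescence ratio of max minus min over baseline; more negative score means more quench and so TMEM16A activation or potentiation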
# ANO1 block: inhibitors of mouse TMEM16A calcium-activated chloride channel | 1.2% of 310,000 active | normalized B-score (activity score, 25-100; higher = stronger inhibition) at 10 µM | Q8BHY3 | HEK293 TMEM16A/YFP iodide influx fluorescence, ionomycin;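 active means ratio plate-corrected score three or more library SD toward inhibition, starting fluorescence score within five deviations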;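 further: score derived from kinetic fluorescence span divided by baseline fluorescence per well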
# TMEM16A reconf: reconfirmed blocker of mouse TMEM16A calcium-activated chloride channel | shares compounds with ANO1 block | HEK293 TMEM16A/YFP-H148Q, iodide quench fluorescence; ionomycin added to raise cell calcium | inhibition, % at 10 µM | 39% of 2,300 active | AID 652189;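 active means mean duplicate percent inhibition, scaled so buffer wells are 0 and the reference blocker 100, over three buffer SD above buffer mean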
# HEK293 Ca mobil: alters calcium mobilization in TMEM16A HEK293 cells, counter-screen | shares compounds with ANO1 block | TMEM16A/YFP HEK293, Fluo4 calcium mobilization | calcium response (% of ionomycin), % at 10 µM | 2% of 2,300 active | AID 652231;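 active means duplicate-averaged calcium signal over 20% of the ionomycin maximum, relative to buffer baseline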;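 further: each well's signal is peak minus trough fluorescence divided by its pre-addition baseline; 0% = buffer wells and 100% = ionomycin wells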
# YFP-HEK293 quench: acts in parental YFP-HEK293 cells lacking TMEM16A, counter-screen | 2,300 tested, under 10 active | iodide YFP quench, ionomycin | AID 652233 | shares compounds with ANO1 block | YFP ratio F(max-min)/F0 at 10 µM;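 active means yellow fluorescent protein signal ratio exceeding the buffer control mean by over 5 SD of those controls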;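 further: ratio is mean of duplicate wells from kinetic YFP trace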
# ClC-1 inh: blocks the rat ClC-1 voltage-dependent chloride channel | shares compounds with ANO1 block | CHO ClC-1-YFP, iodide influx fluorescence quench; iodide control reads 0, buffer control 100 | ratio percent, % at 10 µM | 2,300 tested, under 10 active | AID 652236;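 active means duplicate-mean ratio percent above the mean of iodide-only control wells, which defines zero, plus 5 of their SD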;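 further: higher percent means stronger block of ClC-1 iodide influx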
# Numbers without * were called inactive; i = inactive; . = no result given.
SMILES,DNA FID counter,PP1 inh,PREPL inhibitor,PP5 primary,ANO1 activ,ANO1 block,TMEM16A reconf,HEK293 Ca mobil,YFP-HEK293 quench,ClC-1 inh
COc1ccc2cc(CN(Cc3cccnc3)S(=O)(=O)c3ccccc3)c(=O)[nH]c2c1,-17,-5,5,6,i,100*,i,i,-0.86,-6
CCN(c1ccccc1)S(=O)(=O)c1cc(C(=O)NCC(c2ccc(OC)cc2)N(C)C)ccc1C (stereo not drawn),.,.,.,.,i,.,.,.,.,.
c1ccc(-c2ccc(-n3ccnc3)cc2)cc1,-4,5,-55,-1,i,i,.,.,.,.
CC1(C)C(=O)CC[C@]2(C)C3C(=O)C=C4[C@H]5C[C@@](C)(C(=O)O)CC[C@]5(C)CC[C@]4(C)[C@]3(C)CC[C@@H]12 (stereo partly drawn),.,1,5,1,i,i,.,.,.,.
O=C(Nc1nnc(-c2ccccc2)s1)c1cc(S(=O)(=O)N2CCOCC2)c(Cl)cc1Cl,1,-4,-8,-2,i,25*,i,i,-1.2,-4
CC(C)(C)c1cc(C(c2cccnc2)N2CCN(CCO)CC2)cc(C(C)(C)C)c1O (stereo not drawn),-23,0,-11,1,i,100*,68%*,i,-1.1,-42
CCN(CC)S(=O)(=O)c1ccc(Oc2ccccc2OC)cc1,-28,-5,15,0,i,i,.,.,.,.
CCc1ccc(NC(=S)N(Cc2ccccc2)Cc2ccccn2)cc1,-7,-5,11,0,i,25*,i,i,-1.2,-8
CCOc1ccc(N2C(=O)CC(NCC#N)C2=O)cc1 (stereo not drawn),2,-3,3,0,i,25*,i,i,-1.1,-5
CC(NC(=O)Cn1cc2c(n1)CCCCC2)c1ccccc1 (stereo not drawn),-6,-1,-4,0,i,25*,i,i,-1.2,-3
O=C1CC(NS(=O)(=O)c2ccc([N+](=O)[O-])cc2)CN1c1ccc(Cl)cc1 (stereo not drawn),.,0,14,0,i,i,.,.,.,.
Cc1cc(C(F)(F)F)c(C#N)c(N2CCOCC2)n1,0,-2,8,-1,i,100*,i,i,-1.2,-12
Cc1ccccc1C1=C/C(=C(\SS/C(C(=O)c2ccc(OCC(=O)O)c(Cl)c2Cl)=C2\C=C(c3ccccc3C)SS2)C(=O)c2ccc(OCC(=O)O)c(Cl)c2Cl)SS1,.,.,.,.,i,.,.,.,.,.
CNS(=O)(=O)c1cccc(C(=O)OCC(=O)/C=C2/N(C)c3ccccc3C2(C)C)c1,-28,4,7,3,i,i,21%*,i,-1.2,-6
O=C(CCSCc1ccc(Cl)cc1)NCc1cccnc1,-6,0,-3,3,i,i,.,.,.,.
Cc1ccc(C(=O)N2c3ccccc3N(Cc3ccccc3)C(=O)C2(C)C)cc1,-1,7,18,2,i,100*,24%*,i,-0.97,-10
C=C1CC2(CC(c3ccccc3)OC(c3ccccc3)C2)OC1=O (stereo not drawn),.,.,.,.,i,.,.,.,.,.
Nc1nnc(CC(=O)Nc2ccccc2)s1,-7,-6,13,1,i,i,.,.,.,.
Cc1nn(C2CCS(=O)(=O)C2)c(Cl)c1/C=C/C(=O)OCC(N)=O (stereo not drawn),-1,3,10,-1,i,i,.,.,.,.
COC(=O)c1ccc2c(c1)C(C)(C)C(/C=C/c1ccc(OC)c(OC)c1OC)=[N+]2C,-37,8,-468,1,i,i,.,.,.,.
CC(C)CN1C(=O)c2ccc(C(=O)Nc3ccncc3)cc2C1=O,6,2,10,1,i,25*,27%*,i,-0.99,-18
C=CCOc1ccc(/C=C(\C#N)C(=O)Nc2ccccn2)cc1,-7,-4,-5,0,i,i,.,.,.,.
CC12CC3(C)CC(C)(C1)CC(C(=O)NC1=NCCS1)(C2)C3,-8,0,-21,4,i,25*,i,i,-1.1,-4
Cc1ccc(NS(=O)(=O)c2ccc(OCC(=O)Nc3cccc([N+](=O)[O-])c3)c(C)c2)cc1,7,-1,-2,5,i,25*,i,i,-0.93,-8
CCN(CC)C(=O)/C(=C/c1cccc([N+](=O)[O-])c1)NC(=O)c1ccco1,-10,-2,-3,0,i,i,.,.,.,.
SMILES,DNA FID counter,PP1 inh,PREPL inhibitor,PP5 primary,ANO1 activ,ANO1 block,TMEM16A reconf,HEK293 Ca mobil,YFP-HEK293 quench,ClC-1 inh
Cc1cc(Cl)cc2c1NC(=O)[C@]21[C@@H]2C(=O)N(Cc3ccccc3)C(=O)[C@@H]2[C@@H]2CCCN21,-32,-1,39,1,i,25*,i,i,-1.2,-4
COCc1ccc(C(=O)Nc2cccc(S(=O)(=O)N(C)c3ccccc3)c2)cc1,.,.,9,.,i,.,.,.,.,.
CC1(C)CC(=O)C(CCC(=O)c2ccccc2)C(C)(C)N1 (stereo not drawn),9,-3,-6,0,i,25*,i,i,-1.1,-14
CCN(CC)S(=O)(=O)c1ccc(Oc2ccc(S(=O)(=O)N(CC)CC)cc2)cc1,-8,1,7,5,i,100*,i,i,-1.1,-22
CCOC(=O)c1csc(N/N=C2\CCCc3ccccc32)n1,-21,3,-12,3,i,i,.,.,.,.
O=c1c(Cl)c(O)ccn1C1OC(CO)C(O)C1O (stereo not drawn),.,.,.,.,i,.,.,.,.,.
O=S(=O)(Nc1nc2ccccc2s1)c1ccc(Br)s1,-28,2,6,1,i,100*,24%*,i,-0.9,-4
O=C(CSc1nnc2ccc(-c3ccccn3)nn12)N1CCCC1,.,.,.,.,i,.,.,.,.,.
Cc1ccc(C)c(OCC(=O)Nc2nc3ccc([N+](=O)[O-])cc3s2)c1C,3,3,3,1,i,100*,i,i,-1,-24
O=C(NC(Cc1c[nH]c2ccccc12)C(=O)NCc1ccc(F)cc1)OCc1ccccc1 (stereo not drawn),-11,3,4,6,i,i,.,.,.,.
